Bioassay records: PubChem, The Scripps Research Institute Molecular Screening Center
Shown are actives, neighbours in structure and some others; about 2.3% of the full set was active somewhere.
CHRM1 antagonist – human M1 muscarinic receptor antagonists, primary screen, CHO-K1 cells, Fluo-8 calcium fluorescence, 1536-well; Muscarinic acetylcholine receptor M1 (Homo sapiens), P11229; CHO-K1 hM1, ACh EC80 antagonist; inhibition, % at 3 µM; hit rate 1.3% among 360,000; AID 588852, 2011;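 active = percent inhibition above its own plate's cutoff, namely the mean of that plate's compound wells plus 3 SD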;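 note: peak over basal fluorescence ratio during 140 s after agonist addition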
Target sequence (P11229 whole entry, looked up): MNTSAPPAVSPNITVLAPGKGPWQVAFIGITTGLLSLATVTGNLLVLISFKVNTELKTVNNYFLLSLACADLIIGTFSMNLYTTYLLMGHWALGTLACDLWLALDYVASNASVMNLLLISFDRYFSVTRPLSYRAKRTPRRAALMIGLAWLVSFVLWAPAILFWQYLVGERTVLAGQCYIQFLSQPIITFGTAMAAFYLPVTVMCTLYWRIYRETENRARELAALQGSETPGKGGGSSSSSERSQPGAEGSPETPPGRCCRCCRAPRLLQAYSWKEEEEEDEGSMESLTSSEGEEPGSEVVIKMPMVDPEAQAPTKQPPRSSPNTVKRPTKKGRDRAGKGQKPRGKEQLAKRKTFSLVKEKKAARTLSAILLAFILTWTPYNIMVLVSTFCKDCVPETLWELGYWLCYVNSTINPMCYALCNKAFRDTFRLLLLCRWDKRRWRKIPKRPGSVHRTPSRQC
M1 PAM parental – nonselective calcium activators in parental CHO-K1 cells, primary screen, counter-screen for M1 PAM project, cell-based, Fluo-8 calcium fluorescence, full deck, 1536-well. ATP EC20; 0% at ATP EC20, 100% at ATP max. hit rate 0.02% among 360,000. activation, % at 3 µM;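 active = activation above the run cutoff, the mean activation of all test compounds plus 3 SD, cut at about 40% in these data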;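 note: peak over basal fluorescence ratio in a 140 s read after ATP addition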
CHRM1 agonist – human M1 muscarinic receptor agonists, primary screen, Fluo-8 calcium fluorescence, CHO-K1 cells, HTS. CHO-K1 hM1, agonist mode; 0% DMSO, 100% acetylcholine EC100. hit rate 0.33% among 360,000. AID 588814, 2011. activation, % at 3 µM;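 active = activation above the run's mean compound activation plus 3 SD, cut at about 16% in these data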;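 note: peak over basal fluorescence ratio within a 140 s kinetic read after compound addition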
CHO-K1 Ca antag – M1 antagonist counterscreen hit in parental CHO-K1 cells; inhibition, % at 3 µM; hit rate 0.6% among 360,000; ATP-induced calcium, Fluo-8 fluorescence;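 active = inhibition above a per-plate cutoff, the plate's mean sample inhibition plus 3 SD, cut at about 24% in these data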
CHRM1 PAM – human M1 muscarinic receptor positive allosteric modulators, primary screen, CHO-K1 cells, Fluo-8 calcium fluorescence, 1536-well. Muscarinic acetylcholine receptor M1 (Homo sapiens), P11229. hit rate 0.088% among 360,000. CHO-K1 hM1, ACh EC20; 0% = ACh EC20, 100% = maximal ACh. activation, % at 3 µM. AID 588819, 2011; in the data active = activation above about 19%, passing the limit was not always enough
CHO-K1 Ca ag – counter-screen for M1 agonists: effect in parental CHO-K1 cells. Fluo-8 calcium fluorescence; scaled to maximal ATP response, vehicle zero. activation, % at 3 µM. hit rate 0.48% among 360,000. AID 602248, 2012; in the data active = activation above about 15%;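 note: untransfected CHO-K1 host cells lacking M1 receptor as counterscreen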
Numbers stand for hits; - = inactive; . = no result given.

SMILES | CHRM1 antagonist | M1 PAM parental | CHRM1 agonist | CHO-K1 Ca antag | CHRM1 PAM | CHO-K1 Ca ag
CC1OC(C(C)(C)C)Cc2[nH][nH]c(=O)c21 (stereo not given) | . | - | . | - | . | -
COc1ccccc1Nc1nc(N)nc(CN2CCC(Cc3ccccc3)CC2)n1 | - | - | - | - | - | -
COc1ccc(C(C)(O)c2nc(-c3ccc(S(C)(=O)=O)cc3)cs2)cc1 (stereo not given) | - | - | - | - | - | -
CSc1ccc(Cn2nnc(C(=O)NCc3ccccc3)c2N)cc1 | - | - | 33.7 | - | - | 19.0
O=C(NCCC(=O)N1CCC2(CC1)NCCc1[nH]cnc12)c1ccc(F)c(F)c1 | - | - | - | - | - | -
CC(=O)c1ccc(Nc2ccc(-c3ccccc3F)nn2)cc1 | - | - | - | - | - | -
COc1ccc(OC)c(NC(=O)CCc2c[nH]c3ccccc23)c1 | - | - | - | - | - | -
Cc1ccccc1NC(=O)N1CCCC(c2nc(-c3ccc(C(C)C)cc3)no2)C1 (stereo not given) | - | - | - | - | - | 17
Cn1c(SCCN2CCCC2)nnc1C1CCN(S(=O)(=O)c2cccc(F)c2)CC1 | 63 | - | - | - | - | -
CCOC(=O)/C=C1\SCC(=O)N1CC(=O)NC12CC3CC(CC(C3)C1)C2 | - | - | - | 24.4 | - | -
COc1ccc(CN(C)C(=O)COC(=O)c2cc([N+](=O)[O-])ccc2N2CCCC2)c(OC)c1OC | - | - | - | - | - | -
COCCN(CC(=O)Nc1cccc(C)c1C)C(=O)c1cc(-c2cccs2)nn1-c1ccccc1 | - | - | - | - | - | -
CN(c1ccccc1)S(=O)(=O)c1cccc(NC(=O)c2ccncc2)c1 | - | - | - | - | - | 15
CCS(=O)(=O)N1CCN(S(=O)(=O)c2ccc(Cl)s2)CC1 | 37.2 | - | - | - | - | -
COc1ccc(-c2[nH]ncc2CN2CCCC(C(=O)c3cccc(OC)c3)C2)cc1 (stereo not given) | - | - | - | - | - | -
COc1ccc(NC(=O)c2ccccc2OCc2ccc(F)cc2)c(OC)c1 | - | 43 | - | - | - | -
CCn1ncc(CN2CCCC(C(=O)c3cccc(OC(C)C)c3)C2)c1C (stereo not given) | 98 | - | - | - | - | -
CCCS(=O)(=O)NC(=O)C1(C)CCN(C(=O)c2cc(F)cc(F)c2)C1 (stereo not given) | - | - | - | - | - | -
Cc1ccc(S(=O)(=O)NCCc2nnc(SCc3cccnc3)n2C)cc1 | - | - | - | - | - | -
CCOC(=O)c1nn(-c2ccc(C)cc2)c(=O)c2c(N)scc12 | - | - | - | 33 | - | -
Cc1ccc(N2CCN(CC(O)COc3ccccc3)CC2)cc1 (stereo not given) | - | - | - | - | - | -
CN(C)CCC(O)(c1ccccc1)c1ccccc1Cl (stereo not given) | 37.8 | - | - | - | - | -
CC(C(=O)NCc1ccco1)c1ccc([N+](=O)[O-])cc1 (stereo not given) | - | - | - | 25 | - | -
Cc1cc(F)ccc1NCc1ccc([N+](=O)[O-])cc1 | - | - | - | - | - | 21
COc1ccc(Cl)cc1Cn1c(C)c(C(=O)NCc2cccc([N+](=O)[O-])c2)sc1=O | 80.0 | - | - | - | - | -
SMILES | CHRM1 antagonist | M1 PAM parental | CHRM1 agonist | CHO-K1 Ca antag | CHRM1 PAM | CHO-K1 Ca ag
Cc1cnc(CNC(=O)c2ccc3oc(C(C)C)nc3c2)[nH]1 | - | - | - | - | - | -
CCOCCCNc1ncnc2c1nc1n2CCCC1 | - | - | - | - | - | -
O=[N+]([O-])c1ccc(N2CCN(C(=S)NC3CCCCC3)CC2)cc1 | 20.9 | - | - | - | - | -
CC1=NN2C(=N)/C(=C\c3cc(C)n(-c4ccccc4)c3C)C(=O)N=C2S1 | - | - | - | - | - | -
CN(C)CCOc1cccc(Cl)c1 | - | - | - | - | - | 19
CN(C)CCOc1cc(Cl)cc(Cl)c1 | - | - | - | - | - | -
CCN(CC)CCOC(=O)/C=C/c1ccccc1 | - | - | - | - | - | -
CC(C)[N+](C)(C)CC(O)CN(c1ccccc1)c1ccccc1 (stereo not given) | 85.5 | - | - | - | - | -
Cn1c(CCN2CCN(c3ccccn3)CC2)nc2cc(NC(=O)COc3ccc(Cl)cc3)ccc21 | 95 | - | - | - | - | -
O=C(NN1C(=O)C2C(c3ccccc3)C=CC(c3ccccc3)C2C1=O)c1ccccc1 (stereo not given) | 46.1 | - | - | - | - | -
COCCNC(=O)c1ccc(CN2CCC(Cc3ccccc3)CC2)cc1 | 43 | - | - | - | - | -
COc1ccc(C2/C=C\CN(C(=O)C3CC3)CC(=O)N2Cc2ccc(F)cc2)cc1 (stereo not given) | - | - | - | 25 | - | -
COc1ccc(N/N=C(\C#N)C(=N)N2CCCCC2)cc1 | - | - | - | - | - | -
CC(C)(C)n1nnnc1C(c1cccc(C(F)(F)F)c1)N1CCC(O)CC1 (stereo not given) | - | - | - | - | - | -
CC(C)CCN1CCN(Cc2nc3ccccc3s2)CC1CCO (stereo not given) | - | - | - | - | - | -
CC(=O)N/C(=C\c1ccccc1)C(=O)OCc1cccc(S(=O)(=O)N(C)C)c1 | - | - | - | - | - | 15.5
CN(C)CCCN(Cc1ccccc1)C(=S)Nc1ccc(SC(F)F)cc1 | 88 | - | - | - | - | -
Cc1cc(C)c(O)c(NC(=S)NC(=O)Cc2ccccc2)c1 | - | - | 18.9 | - | - | -
COc1cccc(N2CCN(c3ccc4nnc(CCC(=O)Nc5ncccc5C)n4n3)CC2)c1 | 38 | - | - | - | - | -
COc1ccc(CCNC(=O)c2ccc(CN3CCC(Cc4ccccc4)CC3)cc2)cc1OC | 48 | - | - | - | - | -
COc1ccc(C2(c3ccc(OC)cc3)NC(=O)N(CC(=O)Nc3ccc(C(N)=O)cc3)C2=O)cc1 | - | - | - | - | - | -
CCOC(=O)[C@@H]1[C@H]2COc3ccccc3[C@@H]2N2C(=O)N(c3ccc(C(F)(F)F)cc3)C(=O)[C@@]12C | - | - | - | - | - | -
COc1cc(C2SCC(=O)N2CCCN(C)C)cc(OC)c1OC (stereo not given) | 29 | - | - | - | - | -
COCCN(CC(=O)Nc1cccc(C)c1C)C(=O)c1cc(-c2ccncc2)nc2ccccc12 | 34 | - | - | - | - | -
